Test [1] addresses Serine/threonine-protein kinase Nek6 (Homo sapiens) (UniProt Q9HC98). To be noted: at 1 µM.
Test [2] shares this target. To be noted: at 10 µM.
In test [3] the target is Serine/threonine-protein kinase Nek7 (Homo sapiens) (UniProt Q8TDX7). Particulars: at 1 µM.
Test [4] has as its target T1, Serine/threonine-protein kinase NLK (Homo sapiens) (UniProt Q9UBE8).
T1 sequence (whole entry): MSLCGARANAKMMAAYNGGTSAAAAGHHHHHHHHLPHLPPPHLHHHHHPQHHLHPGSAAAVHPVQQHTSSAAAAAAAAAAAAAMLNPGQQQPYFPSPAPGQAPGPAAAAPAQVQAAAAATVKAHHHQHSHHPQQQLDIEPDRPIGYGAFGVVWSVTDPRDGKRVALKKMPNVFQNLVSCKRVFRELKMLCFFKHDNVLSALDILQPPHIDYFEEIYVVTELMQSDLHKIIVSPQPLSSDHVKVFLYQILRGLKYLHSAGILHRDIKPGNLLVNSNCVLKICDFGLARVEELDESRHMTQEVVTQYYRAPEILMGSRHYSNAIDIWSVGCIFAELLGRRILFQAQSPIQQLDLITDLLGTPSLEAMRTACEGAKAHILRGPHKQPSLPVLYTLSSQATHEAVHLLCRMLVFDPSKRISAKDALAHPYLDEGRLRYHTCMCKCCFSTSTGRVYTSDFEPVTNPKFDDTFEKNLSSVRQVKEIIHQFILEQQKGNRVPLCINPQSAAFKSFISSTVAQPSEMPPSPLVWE
To be noted: at 1 µM.

Test [5] addresses T1, Serine/threonine-protein kinase NLK (Homo sapiens). Particulars: at 10 µM.
For test [6], the target named is Serine/threonine-protein kinase PAK 2 (Homo sapiens) (UniProt Q13177). Particulars: at 1 µM.
Serine/threonine-protein kinase PAK 2 (Homo sapiens), sequence (Q13177 whole entry): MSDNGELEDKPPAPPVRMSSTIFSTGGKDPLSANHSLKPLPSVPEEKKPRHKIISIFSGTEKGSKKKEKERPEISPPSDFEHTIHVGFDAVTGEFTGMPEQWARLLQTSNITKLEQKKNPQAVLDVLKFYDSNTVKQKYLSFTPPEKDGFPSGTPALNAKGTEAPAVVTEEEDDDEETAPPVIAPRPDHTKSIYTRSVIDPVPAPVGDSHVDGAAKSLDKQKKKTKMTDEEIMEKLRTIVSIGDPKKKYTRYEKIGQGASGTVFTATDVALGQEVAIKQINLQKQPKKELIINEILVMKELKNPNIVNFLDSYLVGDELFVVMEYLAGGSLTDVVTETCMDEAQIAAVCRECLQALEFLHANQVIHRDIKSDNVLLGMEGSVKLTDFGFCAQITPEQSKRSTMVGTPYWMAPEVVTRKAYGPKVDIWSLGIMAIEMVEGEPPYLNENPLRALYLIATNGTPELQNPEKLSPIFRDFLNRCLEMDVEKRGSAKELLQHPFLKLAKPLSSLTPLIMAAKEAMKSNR
Test [7] has the same target. To be noted: at 10 µM.
Test [8] addresses Serine/threonine-protein kinase PAK 4 (Homo sapiens) (UniProt O96013). Particulars: at 1 µM.
The target is the same in test [9]. To be noted: at 10 µM.
Test [10] has as its target Serine/threonine-protein kinase Nek7 (Homo sapiens) (UniProt Q8TDX7). To be noted: at 10 µM.

Serine/threonine-protein kinase Nek6 (Homo sapiens), sequence (Q9HC98 whole entry): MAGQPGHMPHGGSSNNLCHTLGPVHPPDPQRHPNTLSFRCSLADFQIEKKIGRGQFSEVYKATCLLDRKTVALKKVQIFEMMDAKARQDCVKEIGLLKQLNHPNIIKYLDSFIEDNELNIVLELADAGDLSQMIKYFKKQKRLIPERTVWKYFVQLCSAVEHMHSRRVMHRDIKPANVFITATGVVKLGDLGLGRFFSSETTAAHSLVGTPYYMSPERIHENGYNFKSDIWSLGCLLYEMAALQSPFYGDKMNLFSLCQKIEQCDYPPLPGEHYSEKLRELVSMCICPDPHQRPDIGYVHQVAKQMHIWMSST
Serine/threonine-protein kinase PAK 4 (Homo sapiens), sequence (O96013 whole entry, looked up): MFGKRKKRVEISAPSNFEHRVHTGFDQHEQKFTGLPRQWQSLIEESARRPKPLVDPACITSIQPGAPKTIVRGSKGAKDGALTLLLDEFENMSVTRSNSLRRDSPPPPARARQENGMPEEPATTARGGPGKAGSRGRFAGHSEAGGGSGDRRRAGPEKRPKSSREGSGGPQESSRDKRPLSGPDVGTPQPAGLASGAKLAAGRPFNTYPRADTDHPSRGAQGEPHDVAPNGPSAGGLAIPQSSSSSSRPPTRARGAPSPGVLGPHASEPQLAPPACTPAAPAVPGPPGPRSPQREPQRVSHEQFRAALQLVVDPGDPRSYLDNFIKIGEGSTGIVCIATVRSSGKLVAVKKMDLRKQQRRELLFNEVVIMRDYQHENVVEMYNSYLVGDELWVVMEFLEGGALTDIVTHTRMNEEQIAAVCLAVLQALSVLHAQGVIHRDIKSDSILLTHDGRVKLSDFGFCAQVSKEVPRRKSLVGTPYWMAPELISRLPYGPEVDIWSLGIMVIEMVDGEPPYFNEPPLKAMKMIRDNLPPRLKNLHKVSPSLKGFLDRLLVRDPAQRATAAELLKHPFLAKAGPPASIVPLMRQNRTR
Serine/threonine-protein kinase Nek7 (Homo sapiens), sequence (Q8TDX7 whole entry, looked up): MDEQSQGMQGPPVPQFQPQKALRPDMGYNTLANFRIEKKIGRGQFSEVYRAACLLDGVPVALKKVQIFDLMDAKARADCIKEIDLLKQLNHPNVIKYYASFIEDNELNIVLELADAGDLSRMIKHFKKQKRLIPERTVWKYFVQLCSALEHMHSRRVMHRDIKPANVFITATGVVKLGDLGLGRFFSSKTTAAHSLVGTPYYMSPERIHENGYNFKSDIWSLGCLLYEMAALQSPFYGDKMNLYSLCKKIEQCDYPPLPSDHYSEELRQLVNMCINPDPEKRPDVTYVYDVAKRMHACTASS

For the compound `CC(C)[C@H](CO)Nc1nc(Nc2cccc(Cl)c2)c2ncn(C(C)C)c2n1`, the residual activity in [1] is 117% (inactive); in test [2], 122%; in [3] it was 102% (inactive); in test [4], 100%; in [5], 81%; in test [6], 99%. In addition, the residual activity in [7] came out at 79%; in test [8], 31%; in [9], 4%.

For the compound `O=c1[nH]c2ccccc2n1C1CCN(Cc2ccc(-c3nc4cc5[nH]cnc5cc4nc3-c3ccccc3)cc2)CC1`, the residual activity in test [1] was 109% (inactive); in [2], 116%; in test [3], 111% (inactive); in test [10], 69% (inactive); in [4], 105%; in test [5], 84%. The residual activity turned out to be 103% in test [6], 85% in test [7], 98% in test [8] and 74% in [9].

With `COc1ccc2c(c[n+](C)c3c4cc5c(cc4ccc23)OCO5)c1OC`, the residual activity was 68% in [2]; 100% (inactive) in [3]; 137% (inactive) in test [10]; 92% in test [4]; 76% in test [5]; 81% in test [7].

On to `CC(C)(C)c1cc(C=C(C#N)C#N)cc(Br)c1O`, for which the residual activity in [1] was 117% (inactive); in [2], 118%; in [3] it was 114% (inactive); in test [10] it was 116% (inactive); in test [5], 53%; in test [6], 125%. In addition, the residual activity in [7] came to 104%; in test [8], 113%; in [9], 100%.

Regarding `N/C(=N\[N+](=O)[O-])N/N=C\c1ccc(-c2cccc([N+](=O)[O-])c2)o1`, the residual activity in test [3] was 93% (inactive); in test [10], 90% (inactive); in test [6], 98%; in test [7] it was 95%.

As to `CN[C@@H]1C[C@H]2O[C@@](C)([C@@H]1OC)n1c3ccccc3c3c4c(c5c6ccccc6n2c5c31)C(=O)NC4`, the residual activity was 75% (inactive) in [1] and 72% in test [2].

For `C[S+]([O-])c1ccc(-c2nc(-c3ccc(F)cc3)c(-c3ccncc3)[nH]2)cc1` (stereo unspecified), the residual activity in test [1] was 112% (inactive); in [2] it was 103%; in test [3] it was 101% (inactive); in [10], 116% (inactive); in test [4] it was 62%; in [5] it was 24%. Also, the residual activity in [6] is 110%; in [7] it was 100%; in test [8] it was 106%; in test [9] it was 106%.

As to `CCc1nc(-c2ccc(OC)cc2)[nH]c1-c1ccncc1`, the residual activity in test [1] was 116% (inactive); in test [2] it was 117%; in test [3] it was 106% (inactive); in test [10], 104% (inactive); in test [6] it was 107%; in test [7], 110%. In addition, the residual activity in [8] was 111%; in test [9], 100%.

As to `O=[N+]([O-])/C=C/c1ccc2c(c1)OCO2`, the residual activity is 113% in test [2]; 99% (inactive) in test [3]; 114% (inactive) in test [10]; 107% in test [4]; 95% in test [5]; 111% in test [6]. For the same compound, the residual activity is 100% in test [7], 91% in test [8] and 93% in [9].

Consider `COc1cc2ncnc(Nc3ccc(OCc4ccccc4)cc3)c2cc1OC`, for which the residual activity in test [2] was 94%; in test [3], 98% (inactive); in test [10] it was 89% (inactive); in test [4], 111%; in test [5], 90%; in [6], 113%. Also, the values for the residual activity in [7], in test [8] and in [9] were 99%, 107% and 97%, respectively.

For `c1cc(-c2cnn3cc(-c4ccc(OCCN5CCCCC5)cc4)cnc23)ccn1`, the residual activity in [1] is 118% (inactive); in test [2] it was 106%; in test [3] it was 106% (inactive); in test [10] it was 104% (inactive); in test [4], 86%; in test [5] it was 34%. For the same compound, the residual activity in test [6] is 118%; in test [7], 103%; in [8], 84%; in test [9], 77%.

On to `O=C1Nc2ccc3ncsc3c2/C1=C/c1c[nH]cn1`, for which the residual activity in test [1] was 80% (inactive); in [2], 77%; in test [3] it was 84% (inactive); in [10], 63% (inactive); in [4], 29%; in test [5], 5%. Also, the residual activity was determined as 96% in test [6], 54% in [7], 67% in [8] and 22% in [9].

Turning to `COC(=O)[C@@]1(O)C[C@H]2O[C@]1(C)n1c3ccccc3c3c4c(c5c6ccccc6n2c5c31)C(=O)NC4`, the residual activity is 104% (inactive) in test [1]; 120% in test [2]; 103% (inactive) in [3]; 95% (inactive) in [10]; 42% in [4]; 10% in [5]. The residual activity in test [6] came to 19%; in test [7] it was 2%; in test [8], 3%; in [9], 0%.

As to `O=C1c2ccccc2-c2nc3nnnn3nc21`, the residual activity is 116% (inactive) in [3]; 105% (inactive) in test [10]; 112% in test [4]; 101% in test [6]; 75% in test [7].

For the compound `O=C1NC(=O)c2c1c1c3ccccc3n3c1c1c2c2ccccc2n1C1CCC3O1`, the residual activity in test [8] worked out at 84%; in test [9] it was 64%.

`CCn1cnc2c(Nc3cccc(Cl)c3)nc(N[C@@H]3CCCC[C@@H]3N)nc21`: the residual activity was 126% in test [2]; 112% (inactive) in test [10]; 80% in [4]; 34% in test [5]; 73% in test [7]; 30% in test [8]. Also, in test [9], the residual activity is 7%.

In the case of `COc1cc(OC)c(/C=C2\C(=O)Nc3ccccc32)c(OC)c1`, the residual activity in [4] is 92%; in test [5] it was 86%; in test [6], 97%.

As to `COc1ccc2c(c1)/C(=C/c1cnc[nH]1)C(=O)N2`, the residual activity turned out to be 70% in [4], 19% in test [5] and 46% in [9].

The residual activity is the signal under treatment as a percentage of the control signal.

The values above are taken from ChEMBL document CHEMBL2218924, “A broad activity screen in support of a chemogenomic map for kinase signalling research and drug discovery” (Biochem J, 2013).
